Rows were chosen to be rich in hits. Some 6.5% of all compounds tested hit in one or more screens of this group.
HepG2 tox-1 = HepG2 cytotoxicity, counter-screen for TGF-b inhibitors. HepG2 CAGA-GFP viability, ATP luminescence, 18 h. Potency, µM (doses to about 46.1 µM), for the others: top-dose activity change, negative = cytotoxicity, hits mostly cytotoxic. hit rate 0.76% among 410,000. AID 588856; note: potency is the fitted concentration of half-maximal effect
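CellTiter-Glo luminescence gave cytotoxicity after 18 hours at 37 degrees C. The cells were HepG2 CAGA-GFP in 1% FBS DMEM, stimulated with 500 pg/mL TGF-beta after compound addition. %Activity was normalised to no-cell wells (complete cell-killing) and DMSO (no toxicity), and curves were fitted and classified.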
TGFb inhibitor = TGF-b pathway inhibition | HepG2 CAGA-GFP TGF-b/SMAD3 reporter, GFP fluorescence, 18 h; TGF-beta stimulated, 500 pg/mL final | hit rate 1.2% among 410,000 | Potency, µM (top dose mostly 46.1 µM), for inactives: at the highest dose activity, negative = inhibition, most hits filed as inhibitors; note: potency is the fitted concentration of half-maximal effect; % is set by controls: 0 for no effect and ±100 for the full control effect; nearly all actives have a fitted effect of over 65% in size
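Read-out: total well GFP (ex488/em500-530) summed from mean per-cell fluorescence. Cells: HEPG2 CAGA-GFP, 1% FBS DMEM, 18 h at 37 degrees C with 500 pg/mL final TGF-beta. Unstimulated wells served as the full-inhibition control; stimulated DMSO wells = 0%.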
HT1080NT lethal = kills 2HG-producing HT-1080-NT fibrosarcoma cells; HT-1080-NT fibrosarcoma viability, CellTiter-Glo ATP luminescence, 48 h; Potency, µM (highest dose often 46.1 µM), for the others: at the top dose activity, negative = less viability, most hits filed as cytotoxic; hit rate 1.6% among 360,000;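 note: NT is the 2HG producing partner of a matched IDH1 knockdown line; potency is the fitted concentration of half-maximal effect; 0% = DMSO-treated cells and -100% = media-only wells without cells; nearly all actives have a fitted effect of over 55% in size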
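Luminescent CellTiter-Glo readout after 48 hours of compound exposure at 37 degrees C defined viability of HT-1080-NT cells. Activity was normalized to DMSO wells and cell-free media wells; concentration-response curves were fitted and assigned curve classes.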
Giardia kill = kills Giardia lamblia | Giardia lamblia trophozoite viability | activity change, % at 7.66 µM, hits read low | hit rate 0.15% among 340,000 | AID 540267; in the data active = activity change below about -80%; inconclusive = between about -30% and that limit;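 note: parasites exposed to compound for two days anaerobically before the ATP read; % is set by controls: 0 for no effect and ±100 for the full control effect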
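ATP-content bioluminescence gauges trophozoite survival. Cells (100/well) receive compound and incubate anaerobically for 48 hrs at 37 deg C; detection reagent follows for 15-30 min at room temperature.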
IL1B secr inh = inhibitors of inflammasome signaling (IL-1 beta secretion); THP-1 LPS/ATP IL-1B secretion, AlphaLISA, 16 h; stronger effect = lower value; hit rate 4.7% among 360,000; activity change, % at 57.5 µM; in the data active = activity change below about -50%; inconclusive = mostly about -30% to -49%; note: % is set by controls: 0 for no effect and ±100 for the full control effect
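THP-1 cells pretreated 1 hr with compounds (up to 57.5 uM final), then stimulated with LPS (250 ng/mL final) plus ATP (1.25 mM final); secreted IL-1B measured by AlphaLISA after 16 hr, decreased signal indicating inhibition.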
HT1080 IDH1KD tx = toxicity to HT-1080 IDH1 knockdown cells (counter line); HT-1080 IDH1 knockdown viability, ATP luminescence, 48 h; Potency, µM (doses to about 46.1 µM), inactives show top-dose activity, negative = toxicity, actives largely listed as cytotoxic; hit rate 2% among 360,000;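 note: potency is the fitted concentration of half-maximal effect; 0% = DMSO wells and -100% = cell-free medium wells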
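CellTiter-Glo luminescence after 48 h compound exposure at 37 degrees C of IDH1-knockdown HT-1080 cells in 5% FBS RPMI. %Activity scaled between DMSO wells and cell-free media wells, with curves fitted and assigned curve classes.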
TGFb CAGA inh = TGF-b pathway inhibition, cherry-pick retest; shares compounds with TGFb inhibitor; HepG2 CAGA-GFP TGF-b reporter, GFP fluorescence, 18 h; cells stimulated with TGF-beta, 500 pg/mL; Potency, µM (highest dose often 46.1 µM), inactives show at the top dose activity, negative = inhibition, actives largely listed as inhibitors; hit rate 63% among 1,600; AID 720534; note: potency is the fitted concentration of half-maximal effect; % is set by controls: 0 for no effect and ±100 for the full control effect; nearly all actives have a fitted effect of over 65% in size
HepG2 tox-2 = HepG2 cytotoxicity, TGF-b inhibitor counterscreen; hit rate 27% among 1,600; HepG2 CAGA-GFP viability, ATP luminescence, 18 h; cells stimulated with TGF-beta, 500 pg/mL; shares compounds with TGFb inhibitor; Potency, µM (titrated, usually from 46.1 µM), without a hit: at the highest dose activity, negative = cytotoxicity, most hits filed as inhibitors; AID 720535; note: potency is the fitted concentration of half-maximal effect; % is set by controls: 0 for no effect and ±100 for the full control effect; nearly all actives have a fitted effect of over 70% in size
CCL64 TGFb inh = TGF-b inhibition, CCL64 orthogonal assay; CCL64 CAGA-GFP reporter, TGF-b stimulated, GFP fluorescence, 18 h; AID 720536; Potency, µM (series often up to 46.1 µM), for inactives: at the top dose activity, negative = inhibition, hits mostly inhibitors; shares compounds with TGFb inhibitor; hit rate 41% among 1,600; note: potency is the fitted concentration of half-maximal effect; nearly all actives have a fitted effect of over 65% in size
COP TGFb inh = blocks TGF-b signaling in HepG2 COP reporter; hit rate 3% among 1,600; shares compounds with TGFb inhibitor; Potency, µM (top dose mostly 46.1 µM), for the others: top-dose activity, negative = inhibition, hits mostly inhibitors; AID 720537; HepG2 COP-GFP TGF-b reporter, GFP fluorescence, 18 h; cells stimulated by added recombinant TGF-beta; note: potency is the fitted concentration of half-maximal effect; nearly all actives have a fitted effect of over 70% in size
* hit, by the source's call; u = inconclusive; x = not tested or not shown; [ ] = remark or other dose. Unless noted, calls come from the whole dose curve; as a rule, active = well fitted curve in the direction sought with a large enough effect; inconclusive = small, poorly fitted or top-dose-only effect, or another doubt; inactive = no such curve, though single readings can be large; an effect the other way counts as inactive or inconclusive.

SMILES | HepG2 tox-1 | TGFb inhibitor | HT1080NT lethal | Giardia kill | IL1B secr inh | HT1080 IDH1KD tx | TGFb CAGA inh | HepG2 tox-2 | CCL64 TGFb inh | COP TGFb inh
CCC(C)NS(=O)(=O)c1ccc(NC(=O)C(Sc2ccccc2)c2ccccc2)cc1 (stereo unspecified) | -25.2% | 12.6µM* | -28.0% | 17.3 | -54.4* | u | u | u | u | 53.5%
C=CCNC(=O)/C(C#N)=C/c1cn(-c2ccccc2)nc1-c1ccc(OC)c([N+](=O)[O-])c1 | -29.0% | -3.6% | -3.0% | -13.4 | -5.4 | -20.0% | x | x | x | x
O=C(c1ccc(Cl)c([N+](=O)[O-])c1)N1CCN(S(=O)(=O)c2ccc(Cl)cc2)CC1 | -15.2% | 10µM* | -0.1%[9.24 µM] | -2.2 | u | -17.0% | 13µM* | -17.2% | u | -5.0%
Nc1cc2[nH]c(=O)c3ccccc3c2cc1[N+](=O)[O-] | -9.7% | 11.2µM* | -1.5% | u | -9.4 | -26.8% | u | u | u | 70.8%
CC1CCN(CCC(=O)Nc2ccc(Br)cc2)CC1 | -17.1% | -1.1% | 0.0% | -5.5 | -3.6 | u | x | x | x | x
O=C(NC(=O)N1CCCCC1)c1ccccc1 | -17.9% | 0.0% | 3.8% | 25.9 | 14.4 | 0.8% | x | x | x | x
Cc1ccc(N2C(=O)NC3(CCCCC3)C2=O)cc1 | -17.5% | 8.4% | 3.9% | -2.2 | -6.1 | 5.8% | x | x | x | x
Cc1ccc(C2(c3ccc(C)cc3)CC2C(=O)Nc2ccc([N+](=O)[O-])cc2O)cc1 (stereo unspecified) | 11.2µM* | 3.98µM* | 20.6µM* | -1.6 | -73.4* | 16.4µM* | 5.8µM* | 8.2µM* | 7.31µM* | u
O=C(Nc1cccc(Cl)c1)c1cc(N=Nc2ccc([N+](=O)[O-])cc2Cl)ccc1O | -57.3% | u | -13.2% | -23.5 | 23.3 | -16.8% | 4.61µM* | 5.17µM* | 2.31µM* | 77.4%
CC(C)N(C)NC(=S)Nc1ccccc1 | 2.4% | -0.7% | 4.3% | 1.6 | 14.2 | 8.7% | x | x | x | x
Cc1ccccc1-c1nnn(CC(=O)Nc2cccc(S(N)(=O)=O)c2)n1 | -3.0% | 0.0% | 15.1% | 13.6 | 25.4 | 5.5% | x | x | x | x
CCOC(=O)N/N=C/c1cn(Cc2ccc(Cl)cc2)c2ccccc12 | -42.0% | 12.6µM* | -19.7% | 4.3 | -5.9 | -22.0% | 4.11µM* | 2.59µM* | 5.1% | 41.5%
C=CCNc1ncnc2c1[nH]c1ccc(C)cc12 | -31.4% | 7.94µM* | u | 1.6 | -101.5* | u | u | -27.5% | u | -2.9%
CC[C@H](C)[C@@H]1OC(=O)[C@@H](C)[C@@H](CC)NC(=O)[C@H](C)N(C)C(=O)C(C)(C)C(=O)C(C)NC(=O)[C@H](Cc2ccccc2)N(C)C(=O)[C@H](C(C)C)N(C)C(=O)CNC(=O)[C@H](CC(C)C)N(C)C(=O)CNC1=O (stereo partly specified) | 5.5% | 3.55µM* | 1.3µM* | x | -28.8 | 0.92µM* | 7.31µM* | u | 5.8µM* | 41.7%
CC[C@]12c3[nH]c4ccc(Cl)cc4c3CCN1C(=O)[C@@H](CC(=O)NCc1cccc(C(F)(F)F)c1)C[C@@H]2C(=O)N1CCN(C(=O)C2CC2)CC1 | -7.7% | 14.1µM* | u | 5.1 | u | u | -77.3% | u | u | 60.7%
CCOC(=O)c1cnc2c(ccc3ccccc32)c1Nc1ccccc1OCC | -20.8% | -17.5% | x | x | x | x | x | x | x | x
O=C(CSc1nc(N2CCCCC2)nc(N2CCCCC2)n1)N1CCN(c2ccccc2)CC1 | 4.1% | 6.31µM* | -13.1% | -14.6 | -13.3 | -11.3% | 16.4µM* | -8.4% | u | 4.2%
CCOC(=O)N1CCC(NC(=O)c2ccc3c(c2)N=C(CC)c2cc(C)ccc2S3)CC1 | -5.9% | 15.8µM* | u | -6.5 | 28.3 | 5.8µM* | 11.6µM* | -19.5% | u | 26.2%
CCN1CCC(O)(C#Cc2ccccc2)CC1 | 0.7% | 11.4% | -29.0% | -20.8 | 45.0 | 3.0% | x | x | x | x
COC(=O)c1ccc(CSc2n[nH]c(C)n2)o1 | 16.5% | 9.0% | 8.6% | 12.7 | -1.3 | 8.1% | x | x | x | x
COCCn1c(SCc2nc3scc(-c4ccc(Cl)cc4)c3c(=O)[nH]2)nnc1-c1cccc(C)c1 | -25.3% | 10µM* | -28.3% | 2.4 | -15.7 | -5.6% | 13µM* | u | u | 32.3%
COC(=O)CN(C)C(=O)CC1C(=O)NCCN1CC(C)(C)C (stereo unspecified) | -28.7% | -3.7% | -1.1% | 33.3 | -10.2 | 0.8% | x | x | x | x
CCOC(=O)C(CC(=O)Nc1nc(C(C)=O)c(C)s1)C(C)c1ccccc1 (stereo unspecified) | -14.3% | -4.5% | -1.8% | -19.2 | 47.6 | -20.7% | x | x | x | x
COC(=O)N/N=C/c1cn(CCOc2ccccc2)c2ccccc12 | -6.0% | u | -9.2% | 15.8 | u | -14.9% | 7.31µM* | 3.26µM* | -4.9% | 19.2%
O=C(O)/C(=C\c1ccc(Br)cc1)c1ccc(S(=O)(=O)N2CCCCC2)s1 | -15.1% | -25.5% | 23.5% | -6.7 | 84.2 | 6.8% | x | x | x | x

Screening data as filed in PubChem BioAssay.
